Results filed as inconclusive are left out. Calls of active or inactive are those of the source. Unless noted, calls follow the shape of the dose curve; as a rule, active = well fitted curve in the direction sought with a large enough effect; inconclusive = small, poorly fitted or top-dose-only effect, or another doubt; inactive = no such curve, though single readings can be large; an effect the other way counts as inactive or inconclusive.
Legend:
[1] = AP1 Signaling Pathway (AID 357; active = well fitted curve in either direction with a large enough effect, not every such curve was filed as active;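 also: ME-180 reporter cells stimulated with EGF at its EC50 level; % is scaled to controls: 0 for no effect and ±100 for the full control effect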); details: ME-180 AP-1-bla reporter, EGF-induced, beta-lactamase ratio, 5 h; at 7.69 µM (top of the series) unless noted
Outline: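 Cells are seeded overnight, exposed to compound titrations and an EC50 level of EGF for 5 hours at 37 °C, then loaded with CCF4 dye for 2.5 hours. Beta-lactamase activity under the AP-1 element is read as a blue/green ratio.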

[2] = NFAT Signaling Pathway (AID 444; active = well fitted curve in either direction with a large enough effect, not every such curve was filed as active;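 also: carbachol stimulus at about its EC50 of 1 µM final; % is scaled to controls: 0 for no effect and ±100 for the full control effect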); details: Jurkat NFAT-bla M1, carbachol, beta-lactamase ratio, 5 h; at 7.69 µM (top of the series) unless noted
Outline: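 Read-out: CCF4 FRET ratio (460 nm/530 nm) after 1 h RT dye loading, used for %activity and AC50 from titration series. Cells: Jurkat NFAT-β-lactamase/M1 line, treated with compound plus 1 uM carbachol for 5 h, 37 °C.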

[3] = Stat Signaling Pathway (AID 446; active = well fitted curve in either direction with a large enough effect, not every such curve was filed as active;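 also: ME-180 cervical cancer cells given 40 pM IL-6 alongside compound; SIE-controlled beta-lactamase reporter measured as 460/530 nm FRET emission ratio; % is scaled to controls: 0 for no effect and ±100 for the full control effect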); details: ME-180 (cervical carcinoma) SIE beta-lactamase reporter, IL-6 stimulated, 5 h; at 7.69 µM (top of the series) unless noted
Outline: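 FRET read-out (405 nm excitation, 460/530 nm emission) of a beta-lactamase reporter under a STAT-inducible element in ME-180 cervical carcinoma cells. Cells with compound receive 40 pM IL-6 for 5 h. Values are normalised to AC90 stimulation and AC90 JAK-inhibitor controls.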

[4] = molecular target: Glucocorticoid receptor (Homo sapiens) (UniProt P04150); assay: GR-GFP Redistribution (AID 450;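 active = compounds whose dose series gives a full or clear partial fitted curve of increased nuclear translocation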; also: potency is read from the fitted curve at half-maximal effect); details: U2OS GR-GFP nuclear translocation, laser cytometry, 2 h
Sequence of Glucocorticoid receptor (Homo sapiens) (P04150 whole entry, looked up, the tested form may be a part): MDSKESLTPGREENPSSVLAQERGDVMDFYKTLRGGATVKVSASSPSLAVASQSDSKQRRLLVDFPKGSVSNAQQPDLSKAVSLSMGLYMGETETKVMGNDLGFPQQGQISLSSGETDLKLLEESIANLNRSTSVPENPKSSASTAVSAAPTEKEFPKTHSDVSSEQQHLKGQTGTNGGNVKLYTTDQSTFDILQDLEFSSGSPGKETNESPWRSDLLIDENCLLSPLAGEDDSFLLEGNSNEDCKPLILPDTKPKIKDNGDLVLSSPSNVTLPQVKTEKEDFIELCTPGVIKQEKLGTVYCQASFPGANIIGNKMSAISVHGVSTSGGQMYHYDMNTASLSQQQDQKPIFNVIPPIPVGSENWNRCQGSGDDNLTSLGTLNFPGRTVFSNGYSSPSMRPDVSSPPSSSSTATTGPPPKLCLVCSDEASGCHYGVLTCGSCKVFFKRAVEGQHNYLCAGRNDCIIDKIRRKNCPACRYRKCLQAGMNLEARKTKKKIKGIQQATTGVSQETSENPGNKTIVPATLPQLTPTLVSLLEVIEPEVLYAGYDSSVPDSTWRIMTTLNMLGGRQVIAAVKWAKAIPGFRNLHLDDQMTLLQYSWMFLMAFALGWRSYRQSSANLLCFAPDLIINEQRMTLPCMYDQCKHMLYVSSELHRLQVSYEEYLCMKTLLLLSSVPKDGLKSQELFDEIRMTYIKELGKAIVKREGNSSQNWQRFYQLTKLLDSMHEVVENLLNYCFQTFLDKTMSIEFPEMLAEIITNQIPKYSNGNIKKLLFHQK

[5] = molecular target: Glucocorticoid receptor (Homo sapiens) (UniProt P04150); assay: GR-EFC Redistribution (AID 451; calls by dose curve; also: potency is read from the fitted curve at half-maximal effect); details: CHO-K1 GR-EFC translocation, beta-gal luminescence, 2 h
Outline: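 Translocation of GR-ED fusion to nuclear EA restores b-gal, read by luminescence after 1 h room-temperature detection. Engineered CHO-K1 biosensor cells, 1,000/well, exposed 2 h at 37 C to titrations up to 46 uM final.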

[6] = molecular target: Mitogen-activated protein kinase 10 (Mus musculus) (UniProt Q61831); assay: JNK3 AlphaScreen Assay (AID 530; active = well fitted curve in either direction with a large enough effect, not every such curve was filed as active;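 also: kinase came from lysate of stimulated human HepG2 cells; signal reports phosphorylation of biotinylated GST-cJun 1-79 at Ser73 with 10 µM ATP; % is scaled to controls: 0 for no effect and ±100 for the full control effect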)
Outline: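 qHTS titrations with 15 min compound pre-incubation before adding ATP (10 uM final). Read-out: AlphaScreen of Ser73-phosphorylated biotin-GST-cJun using HepG2 lysate JNK3 activated by IL-1β and TNFα.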

[7] = molecular target: 3',5'-cyclic-AMP phosphodiesterase 4B (Homo sapiens) (UniProt Q07343); assay: qHTS Assay for Inhibitors of PDE-IV (AID 607; active = well fitted activation curve with a large enough effect in the main read-out, with a control signal flat, not every such curve was filed as active; also: % of control where 0% means no effect)
Sequence of 3',5'-cyclic-AMP phosphodiesterase 4B (Homo sapiens) (Q07343 whole entry, looked up): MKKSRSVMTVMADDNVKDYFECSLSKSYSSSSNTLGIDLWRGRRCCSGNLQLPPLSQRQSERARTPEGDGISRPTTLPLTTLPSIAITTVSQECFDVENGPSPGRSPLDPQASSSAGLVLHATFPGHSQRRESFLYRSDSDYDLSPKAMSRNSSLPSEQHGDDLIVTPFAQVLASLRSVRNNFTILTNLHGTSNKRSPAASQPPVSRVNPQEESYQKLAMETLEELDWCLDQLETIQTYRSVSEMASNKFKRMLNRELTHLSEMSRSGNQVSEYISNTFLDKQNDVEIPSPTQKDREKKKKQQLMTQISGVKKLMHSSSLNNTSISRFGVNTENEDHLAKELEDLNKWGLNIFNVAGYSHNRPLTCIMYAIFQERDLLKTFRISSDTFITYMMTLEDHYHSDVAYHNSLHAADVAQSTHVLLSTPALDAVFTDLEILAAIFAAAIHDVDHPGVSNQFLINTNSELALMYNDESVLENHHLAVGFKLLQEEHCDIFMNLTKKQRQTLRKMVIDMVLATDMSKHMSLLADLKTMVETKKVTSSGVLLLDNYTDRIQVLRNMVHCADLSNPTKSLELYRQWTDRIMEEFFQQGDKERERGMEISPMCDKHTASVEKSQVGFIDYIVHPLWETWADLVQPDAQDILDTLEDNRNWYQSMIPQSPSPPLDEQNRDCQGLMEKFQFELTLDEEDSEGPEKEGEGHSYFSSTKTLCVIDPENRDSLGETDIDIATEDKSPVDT
Outline: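 Cell-based read-out of cAMP via a modified cyclic nucleotide-gated channel and membrane potential dye (535/590 nm) in HEK293 cells expressing PDE4 endogenously. Compounds tested up to 22.9 uM final; 100 uM RO 20-1724 reference.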

[8] = molecular target: Guanine nucleotide-binding protein G(i) subunit alpha-1 (Homo sapiens) (UniProt P63096); assay: qHTS Assay for Inhibitors of RGS12 GoLoco Motif Activity (Green Fluorophore) (AID 879);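 also: 0% = labeled peptide with Gαi1 and full inhibition = labeled peptide alone without protein; negative values mean loss of peptide binding seen as reduced polarization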
Sequence of Guanine nucleotide-binding protein G(i) subunit alpha-1 (Homo sapiens) (P63096 whole entry, looked up): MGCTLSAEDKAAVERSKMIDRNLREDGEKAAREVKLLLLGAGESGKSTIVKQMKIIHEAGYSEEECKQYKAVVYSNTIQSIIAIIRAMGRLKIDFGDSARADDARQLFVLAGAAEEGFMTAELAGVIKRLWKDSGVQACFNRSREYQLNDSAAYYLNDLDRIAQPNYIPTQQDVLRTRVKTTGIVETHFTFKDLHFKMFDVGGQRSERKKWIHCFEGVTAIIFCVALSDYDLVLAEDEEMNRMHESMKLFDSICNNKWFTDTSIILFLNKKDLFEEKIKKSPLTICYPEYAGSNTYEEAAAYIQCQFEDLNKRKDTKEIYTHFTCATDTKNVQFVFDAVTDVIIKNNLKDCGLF
Outline: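 A drop in FITC polarization marked displacement of the FITC-tagged RGS12 GoLoco peptide (10 nM) from Gαi1 (50 nM). Compounds were incubated 10 min at room temperature in Tris pH 7.5 buffer containing 150 mM NaCl, 0.1 mM GDP and 0.05% NP40; unlabeled peptide titration served as control.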

[9] = qHTS Assay for Identification of Small Molecule Agonists for Thrombopoietin (TPO) Signaling Pathway (AID 917); also: % is scaled to controls: 0 for no effect and ±100 for the full control effect
Outline: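 Stimulation at the TPO EC50 (26 pM final) was used to detect activators. Ba/F3 mouse cells bearing human TPO receptor and a luciferase reporter under the Glycoprotein IIb promoter were exposed to compounds for 24 hrs at 37 C.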

[10] = molecular target: Muscarinic acetylcholine receptor M1 (Rattus norvegicus) (UniProt P08482); assay: qHTS Assay for Antagonists of Acetylcholine Muscarinic M1 Receptor: Kinetic Measurement of Intracellular Calcium Response (AID 943);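 also: Fluo-4 calcium signal as peak divided by basal fluorescence over 4 min; nearly all actives have a fitted effect of over 75% in size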
Sequence of Muscarinic acetylcholine receptor M1 (Rattus norvegicus) (P08482 whole entry, looked up): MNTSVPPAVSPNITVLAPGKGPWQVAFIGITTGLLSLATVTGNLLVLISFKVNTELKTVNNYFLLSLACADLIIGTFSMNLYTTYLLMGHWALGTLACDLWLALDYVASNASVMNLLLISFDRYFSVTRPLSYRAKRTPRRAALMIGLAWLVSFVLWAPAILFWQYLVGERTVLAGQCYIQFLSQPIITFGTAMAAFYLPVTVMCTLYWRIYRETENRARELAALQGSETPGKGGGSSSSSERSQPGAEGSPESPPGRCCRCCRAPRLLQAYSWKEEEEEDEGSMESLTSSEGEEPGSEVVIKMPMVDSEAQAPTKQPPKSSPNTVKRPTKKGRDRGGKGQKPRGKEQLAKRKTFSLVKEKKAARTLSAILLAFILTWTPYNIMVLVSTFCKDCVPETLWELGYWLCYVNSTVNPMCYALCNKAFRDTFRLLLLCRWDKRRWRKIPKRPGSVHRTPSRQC
Outline: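 Antagonism is measured as inhibition of the carbachol-evoked calcium rise in CHO cells transfected with rat M1. Cells are dye-loaded, exposed to compound for 10 min, then stimulated with 100 nM carbachol (EC80).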

[11] = molecular target: Muscarinic acetylcholine receptor M1 (Rattus norvegicus) (UniProt P08482); assay: qHTS Assay for Antagonists of Acetylcholine Muscarinic M1 Receptor: Measurement of IP-One Response (AID 944); also: nearly all actives have a fitted effect of over 75% in size
Outline: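 Antagonist mode with rat M1 receptor transfected into CHO cells. Compound is added first for 10 min, carbachol at its EC80 follows for 30 min, and lysis reagents then allow TR-FRET detection of accumulated IP1.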

[12] = molecular target: Pyruvate kinase (Leishmania mexicana) (UniProt Q27686); assay: qHTS Validation Assay for Inhibitors of Leishmania Mexicana Pyruvate Kinase (AID 945);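 also: 0% = DMSO only neutral control wells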
Outline: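 qHTS eight-point titrations against 0.2 nM LmPYK (E451W) in imidazole buffer pH 7.2 with 0.5 mM PEP, 0.1 mM ADP; 1 h, room temperature. Readout: PKLight luminescence, normalized to neutral DMSO wells.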

[13] = molecular target: Pyruvate kinase PKM (Homo sapiens) (UniProt P14618); assay: qHTS Assay for Activators of Human Muscle Pyruvate Kinase (AID 954; active = well fitted curve in the direction sought with a large enough effect, not every such curve was filed as active;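 also: 0% = uninhibited enzyme and -100% = no enzyme or full thiadiazolimine inhibition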)
Outline: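 ATP production by PKM2 detected via luciferase luminescence after 1 h room-temperature reaction (0.1 nM enzyme, PEP at Km 0.5 mM, ADP 0.1 mM, pH 7.2 imidazole buffer). Inhibition scaled to no-enzyme control; activation referenced to 0.3 nM enzyme wells.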

[14] = molecular target: Alpha-galactosidase A (Homo sapiens) (UniProt P06280); assay: Counterscreen for Glucocerebrosidase Inhibitors: qHTS Assay for Human alpha-Galactosidase at pH 4.5 (AID 992); also: 0% is about no effect
Outline: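 Fluorogenic 1536-well qHTS at pH 4.5 (citrate, Tween-20): 2 nM enzyme, 80 uM 4-MU-alpha-galactoside, 20 min room temperature, NaOH/glycine stop. Titration 0.7 nM to 77 uM, data normalized to no-enzyme and full-activity controls, Hill-fitted AC50.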

[15] = molecular target: DNA repair nuclease/redox regulator APEX1 (Homo sapiens) (UniProt P27695); assay: qHTS Validation Assay for Inhibitors of the Human Apurinic/apyrimidinic Endonuclease 1 (APE1) (AID 1705)
Sequence of DNA repair nuclease/redox regulator APEX1 (Homo sapiens) (P27695 whole entry, looked up): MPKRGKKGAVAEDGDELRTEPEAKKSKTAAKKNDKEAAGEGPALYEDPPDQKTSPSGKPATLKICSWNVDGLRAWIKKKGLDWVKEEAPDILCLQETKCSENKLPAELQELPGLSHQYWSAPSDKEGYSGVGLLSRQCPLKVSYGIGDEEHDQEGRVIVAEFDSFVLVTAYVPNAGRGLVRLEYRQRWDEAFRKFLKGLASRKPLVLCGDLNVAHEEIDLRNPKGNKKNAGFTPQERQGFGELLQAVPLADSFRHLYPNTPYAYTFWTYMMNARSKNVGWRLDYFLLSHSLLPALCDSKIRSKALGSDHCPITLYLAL
Outline: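 Fluorogenic double-stranded THF abasic-site substrate (5'-TAMRA/3'-BHQ-2), 50 nM final. Enzyme preincubated with compound 15 min at room temperature, then substrate added. Kinetic fluorescence (ex 525/em 598 nm) read three times at 60 s intervals; activity taken as third-minus-first read difference.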

[16] = Counterscreen for APE1 Inhibitors: Fluorescent Dye Displacement Validation Assay (AID 1707);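 also: plate controls were ThO with dsDNA and no compound for no effect and ThO without dsDNA for full effect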
Outline: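 Counterscreen flags promiscuous DNA binders: compounds displacing ThO from duplex DNA (abasic THF site, 50 nM) reduce 540 nm emission (480 nm excitation). ThO 250 nM final; Tris-HCl pH 7.5 with NaCl, MgCl2 and Tween-20.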

[17] = molecular target: Endonuclease 4 (Escherichia coli (strain K12)) (UniProt P0A6C1); assay: Counterscreen for APE1 Inhibitors: qHTS Validation Assay for Inhibitors of Endonuclease IV (AID 1708); also: % is scaled to controls: 0 for no effect and ±100 for the full control effect
Outline: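 Incision of a double-stranded 50 nM TAMRA/BHQ-2 abasic substrate was followed kinetically (525/598 nm, reads every 60 s) after 15 min enzyme–compound preincubation with 2 nM EndoIV in pH 7.5 Tris buffer with MgCl2, DTT and Tween-20; concentration-response format.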

[18] = qHTS for differential inhibitors of proliferation of Plasmodium falciparum line D10 (AID 1877);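 also: parasites grown with compound for 72 h before DNA staining; plate controls were vehicle wells for no effect and reference inhibitor wells for full effect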
[19] = qHTS for differential inhibitors of proliferation of Plasmodium falciparum line Dd2 (AID 1882); details: Potency: Plasmodium falciparum Dd2 proliferation inhibition;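 also: plate controls were DMSO vehicle for no effect and 0.29 µM artemisinin for full effect; nearly all actives have a fitted effect of over 65% in size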
Outline: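 SYBR Green DNA fluorescence (ex 485, em 535 nm) after overnight lysis quantifies parasite growth; compound exposure lasted 72 h at 37 C on infected red cells at 2.5% hematocrit, 0.3% parasitemia (final). Artemisinin 0.29 uM and vehicle wells define normalization.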

[20] = molecular target: Ferritin light chain (Equus caballus) (UniProt P02791); assay: qHTS Validation Assay for Identification of Novel General Anesthetics (AID 2323); also: % is scaled to controls: 0 for no effect and ±100 for the full control effect
Outline: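 Horse-spleen apoferritin (10 uM) in PBS with 50% saturated 1-aminoanthracene; compounds pin-transferred, 10 min at room temperature. Fluorescence read at 380/535 nm, normalized to free 1-AMA and 1-AMA/apoferritin values; four-parameter Hill fit.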

[21] = molecular target: ATP-dependent DNA helicase Q1 (Homo sapiens) (UniProt P46063); assay: qHTS Validation Assay for Inhibitors of RecQ-Like Dna Helicase 1 (RECQ1) (AID 2353);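 also: plate controls were DMSO vehicle for no effect and enzyme-free control for full effect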
Sequence of ATP-dependent DNA helicase Q1 (Homo sapiens) (P46063 whole entry, looked up): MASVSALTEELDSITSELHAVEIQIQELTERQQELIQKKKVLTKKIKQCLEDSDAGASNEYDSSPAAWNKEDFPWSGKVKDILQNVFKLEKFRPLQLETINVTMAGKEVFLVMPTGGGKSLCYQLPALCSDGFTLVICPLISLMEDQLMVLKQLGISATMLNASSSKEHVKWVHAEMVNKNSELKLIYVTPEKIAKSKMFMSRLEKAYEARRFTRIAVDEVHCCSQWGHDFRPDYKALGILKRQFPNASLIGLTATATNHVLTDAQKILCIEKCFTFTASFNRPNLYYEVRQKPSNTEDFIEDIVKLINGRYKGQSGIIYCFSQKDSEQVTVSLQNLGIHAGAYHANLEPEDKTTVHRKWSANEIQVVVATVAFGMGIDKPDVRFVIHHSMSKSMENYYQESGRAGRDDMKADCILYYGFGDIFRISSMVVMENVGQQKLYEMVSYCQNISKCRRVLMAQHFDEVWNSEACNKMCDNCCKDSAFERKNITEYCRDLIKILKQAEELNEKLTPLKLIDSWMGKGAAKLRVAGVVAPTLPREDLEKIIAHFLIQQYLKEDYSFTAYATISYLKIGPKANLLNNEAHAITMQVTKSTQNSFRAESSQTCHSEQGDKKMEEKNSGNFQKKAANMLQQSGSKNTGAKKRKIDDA
Outline: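 RECQ1T1 50 nM; forked duplex (20 bp + 30-nt ss tails) 200 nM, ATP 2 mM final; pH 8.0, 2 mM MgCl2, 2.5 ug/ml poly(dI-dC); 15 min compound preincubation; discontinuous kinetic read over 2 h at RT.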

[22] = Validation screen for small molecules that induce DNA re-replication in MCF 10A normal breast cells (AID 463097); also: 0% is about no effect; nearly all actives have a fitted effect of over 60% in size
Outline: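 MCF 10A cells exposed to compound 48 hr at 37 C, 5% CO2, then Hoechst-stained 40 min. Laser-scanning imaging of nuclear DNA content (405 nm ex, 500-530 nm em); re-replication scored as rise in nuclei with elevated fluorescence intensity.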

[23] = Quantitative high throughput screen for delayed death inhibitors of the malarial parasite plastid, 48 hour incubation (AID 488752); also: % is scaled to controls: 0 for no effect and ±100 for the full control effect; nearly all actives have a fitted effect of over 65% in size
Outline: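 First, compound was pinned into RPMI 1640 medium containing 0.5% Albumax. Next, reporter-parasite-infected erythrocytes were added to 2% hematocrit and 0.1% parasitemia. After 48 h at 37 C under 5% CO2, luciferase detection reagent was added and luminescence read.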

[24] = molecular target: Transient receptor potential cation channel subfamily V member 1 (Homo sapiens) (UniProt Q8NER1); assay: HTS Assay for Compounds that Act as Enhancers of the Vanilloid Receptor 1 (AID 488979); also: 0% is about no effect
Sequence of Transient receptor potential cation channel subfamily V member 1 (Homo sapiens) (Q8NER1 whole entry, looked up): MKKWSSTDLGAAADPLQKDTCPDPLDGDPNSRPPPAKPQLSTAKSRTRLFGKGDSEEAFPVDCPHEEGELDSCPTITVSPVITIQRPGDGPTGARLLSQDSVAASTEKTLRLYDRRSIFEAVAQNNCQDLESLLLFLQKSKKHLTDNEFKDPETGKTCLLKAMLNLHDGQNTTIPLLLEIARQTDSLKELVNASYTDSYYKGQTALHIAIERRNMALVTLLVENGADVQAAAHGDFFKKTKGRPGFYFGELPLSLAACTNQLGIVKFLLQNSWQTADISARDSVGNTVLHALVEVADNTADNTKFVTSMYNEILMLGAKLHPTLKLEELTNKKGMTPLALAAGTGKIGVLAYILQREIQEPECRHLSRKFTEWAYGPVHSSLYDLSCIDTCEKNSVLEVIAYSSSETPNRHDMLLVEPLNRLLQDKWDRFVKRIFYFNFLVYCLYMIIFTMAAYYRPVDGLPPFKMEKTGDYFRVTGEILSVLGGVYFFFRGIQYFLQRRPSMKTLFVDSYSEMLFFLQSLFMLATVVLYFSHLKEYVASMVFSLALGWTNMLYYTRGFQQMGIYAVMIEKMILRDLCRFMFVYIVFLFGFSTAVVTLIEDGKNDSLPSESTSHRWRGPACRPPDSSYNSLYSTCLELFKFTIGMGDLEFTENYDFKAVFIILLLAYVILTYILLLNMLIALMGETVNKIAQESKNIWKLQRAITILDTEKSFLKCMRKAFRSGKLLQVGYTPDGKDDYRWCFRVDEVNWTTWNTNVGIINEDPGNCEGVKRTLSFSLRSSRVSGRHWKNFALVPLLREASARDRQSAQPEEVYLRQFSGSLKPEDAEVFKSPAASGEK
Outline: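 Calcium influx kinetics via Fluo-8 (480/520 nm) in TRPV1-expressing cells, 2000/well cultured overnight at 35.5C. Compound-alone read 3 min (agonist phase), followed by EC20 capsaicin challenge for 2 min (enhancer phase).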

[25] = molecular target: Thyrotropin receptor (Homo sapiens) (UniProt P16473); assay: qHTS Assay for Antagonists of the Thyroid Stimulating Hormone Receptor (AID 488980); also: 0% is about no effect
Sequence of Thyrotropin receptor (Homo sapiens) (P16473 whole entry, looked up): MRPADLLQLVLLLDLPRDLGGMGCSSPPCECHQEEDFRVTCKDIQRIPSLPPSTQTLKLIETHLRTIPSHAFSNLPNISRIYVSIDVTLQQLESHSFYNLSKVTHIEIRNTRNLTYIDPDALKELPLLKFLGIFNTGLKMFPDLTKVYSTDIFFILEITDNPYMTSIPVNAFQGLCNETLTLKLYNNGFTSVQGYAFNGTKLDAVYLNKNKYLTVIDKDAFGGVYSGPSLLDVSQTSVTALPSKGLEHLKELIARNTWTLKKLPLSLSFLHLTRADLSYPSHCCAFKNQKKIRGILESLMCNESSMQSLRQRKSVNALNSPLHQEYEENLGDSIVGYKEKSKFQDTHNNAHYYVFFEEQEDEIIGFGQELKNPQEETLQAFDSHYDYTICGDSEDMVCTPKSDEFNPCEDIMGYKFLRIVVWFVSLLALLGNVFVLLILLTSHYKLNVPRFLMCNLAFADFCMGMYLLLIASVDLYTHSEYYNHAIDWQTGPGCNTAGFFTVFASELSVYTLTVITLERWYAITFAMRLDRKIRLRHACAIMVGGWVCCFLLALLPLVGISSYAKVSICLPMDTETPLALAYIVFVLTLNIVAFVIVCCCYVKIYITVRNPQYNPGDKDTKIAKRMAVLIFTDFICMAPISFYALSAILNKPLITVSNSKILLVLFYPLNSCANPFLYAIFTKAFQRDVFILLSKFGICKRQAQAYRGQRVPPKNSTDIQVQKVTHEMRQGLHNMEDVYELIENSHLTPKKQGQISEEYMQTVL
Outline: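 TSHR-transfected HEK293 cells (2000/well) in HEPES-buffered HBSS with 70 uM RO 20-1724 were stimulated with 4 nM TSH (EC80, final) in the presence of compound. cAMP was measured by HTRF competition after lysis and 30 min at RT.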

[26] = molecular target: Thyrotropin-releasing hormone receptor (Homo sapiens) (UniProt P34981); assay: qHTS for Small Molecule Agonists and Allosteric Enhancers of Human TRH Receptor: Validation Screen for Agonists (AID 493127;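 active = calcium activation more than 3 SD above the typical response in the agonist read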;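 also: intracellular calcium rise by fluo-8 fluorescence before TRH EC20 addition; 0% is about no effect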); details: TRH receptor agonist cell assay; at 2 µM; active compounds read high
Outline: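 Compounds are added by online pintool to dye-loaded TRHR cells while fluorescence is recorded every second. A rise in calcium signal during the agonist read marks activation; a later 10 nM TRH addition (EC20) serves the separate enhancer mode.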

[27] = molecular target: Galactokinase (Homo sapiens) (UniProt P51570); assay: qHTS Validation Assay for Inhibitors of Human Galactokinase (GALK) (AID 493189); also: 0% is about no effect
Outline: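 GALK (5 nM) with 35 uM ATP and 100 uM galactose in HEPES pH 8.0 with MgCl2, NaCl, DTT and BSA. Reaction ran 1 h at room temperature. Residual ATP read by Kinase-Glo Plus luminescence.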

[28] = Validation screen for small molecules that induce DNA re-replication in SW480 colon adenocarcinoma cells (AID 504364); also: 0% is about no effect
Outline: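 Image-based qHTS: compounds were incubated with SW480 cells for 48 hr, nuclei stained with Hoechst, and per-nucleus fluorescence intensity scanned to flag cells with excess DNA content.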

[29] = molecular target: Voltage-gated inwardly rectifying potassium channel KCNH2 (Homo sapiens) (UniProt Q12809); assay: qHTS Assay for Small Molecule Inhibitors of the Human hERG Channel Activity (AID 588834);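 also: top concentration of the series differs between compounds; % is scaled to controls: 0 for no effect and ±100 for the full control effect; lower thallium flux fluorescence means stronger hERG block; nearly all actives have a fitted effect of over 50% in size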
Outline: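 Thallium serves as surrogate for K+ influx through BacMam-delivered hERG in U2OS cells. Compounds are added for about 10 minutes after dye loading; stimulation buffer then starts flux, monitored kinetically on FDSS.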

COc1ccc2c(c1)c(CC(=O)O)c(C)n2Cc1ccc(F)cc1
inactive: activity change, negative = inhibition [1] 1.56% [at 38 µM] | activity change, negative = inhibition [2] 6.06% [at 38 µM] | activity, negative = inhibition [3] 11.9% [at 38 µM] | Potency [4] > 46 µM | Potency [5] > 46 µM | outcome [6] | Potency [7] | outcome [8] | outcome [9] | Potency [10] | Potency [11] | Potency [12] | outcome [13] | outcome [14] | Potency [15] | Potency [16] | outcome [17] | Potency [18] | Potency [19] | outcome [20] | Potency [21] | outcome [22] | Potency [23] | outcome [24] | outcome [25] | activation [26] 1.38% | outcome [27] | outcome [28] | Potency [29]

Source: PubChem BioAssay (NCATS)
